Bioassay records (PubChem BioAssay)
The entries come from a sample that favours hits as a whole.
KDM5B inhibitor – Primary screen for KDM5B Histone Demethylases FDH-coupled qHTS; AID 1347165, 2019; 220,000 tested, 2.6% active; Potency, µM (titrated, usually from 57.7 µM), usual class: inhibitors; Lysine-specific demethylase 5B (Homo sapiens), Q9UGL1; KDM5B demethylase, FDH-coupled NADH fluorescence (FDH is formaldehyde dehydrogenase); active = well fitted inhibition curve with a large enough effect; note: nearly all actives have a fitted effect of over 70% in size
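Here, H3K4me3 peptide (12.5 µM in substrate mix) is demethylated by KDM5BΔAP, 200 nM final, after 10 min compound exposure. Formaldehyde product is coupled through FDH (0.25 U/mL in mix) to NADH fluorescence; 30-min ΔRFU feeds dose-response curves.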
Hits are given with their value; 0 = inactive.

SMILES | KDM5B inhibitor
O=S(=O)(Cc1ccccc1)N1CCC(OC2CCN(Cc3cccnc3)CC2)CC1 | 0
O=C(Nc1ccc(-c2noc(-c3ccc(Cl)cc3)n2)cc1)c1ccco1 | 0
Cn1c(=O)c2c(c3ccccc31)OC(=O)CC2c1c[nH]c2ccccc12 (stereo not given) | 0
COc1cc(CN2CCCC3(C2)CN(C)C(=O)O3)ccc1OCC(N)=O (stereo not given) | 0
CCOC(=O)C1(Cc2ccccc2C)CCCN(Cc2cn(CC(N)=O)c3ccccc23)C1 (stereo not given) | 0
O=C(C1CC1)N(Cc1ccc2c(c1)CN(S(=O)(=O)c1ccccc1)CCO2)c1ccccc1 | 0
COc1cc(/C=C(\C#N)c2nc3ccc(C)cc3[nH]2)cc(Br)c1OC | 0
COc1ccc(Cl)cc1NC(=O)c1ncoc1-c1ccc(OC)c(OC)c1 | 0
Cc1ccc(S(=O)(=O)N2CCC(Oc3ncccc3C(=O)N3CCOCC3)C2)cc1 (stereo not given) | 0
Cc1cc(NCCN2CCNC2=O)n2nc(C)cc2n1 | 18µM
CCCCSc1oc(-c2ccco2)nc1S(=O)(=O)c1ccc(F)cc1 | 0
CCc1noc(-c2nc(-c3ccccc3F)no2)n1 | 0
COc1ccccc1C(=O)NCc1nnc2n1C(C(=O)O)CC2 (stereo not given) | 0
Cc1ccccc1-c1cc(C(=O)NCc2cccnc2)c2c(c1)N(C)CCO2 | 35µM
CCCc1ccc(S(=O)(=O)N2C[C@@H]3C(=O)N(C(CC)c4cccs4)C(=O)[C@@H]3C2)cc1 (stereo not given in full) | 0
CC(C)(C)c1nc(C(=O)N2CCOCC2)n2ccncc12 | 89µM
NC(=O)C1CCN(c2cc(-c3noc([C@@H]4CCCN4Cc4cccnc4)n3)ccn2)CC1 | 40µM
Cc1cccc(NC(=O)c2cc3c(N4CCSCC4)nc(C)cn3n2)c1 | 32µM
CSc1nc(C)c(CCC(=O)NC(C)c2ccc(F)cc2)c(C)n1 (stereo not given) | 0
COc1ccc(OC)c(NC(=O)Cn2c(-c3ccc(Cl)cc3)nc(C)c(CCO)c2=O)c1 | 25.1µM
O=C(Cc1cccc(F)c1)NC1C2CC3CC(C2)CC1C3 (stereo not given) | 0
CN1CCc2[nH]cnc2C12CCN(C(=O)c1ccc(-c3ccn[nH]3)cc1)CC2 | 0
Cc1nc(CN2Cc3nc(-c4ccccc4)ccc3OCC2=O)cs1 | 0
CCCCNC(=O)c1cccc(NC(=O)c2ccccc2C)c1 | 0
Cn1ccc(NC(=O)C(C)(C)Oc2nn(CC3CC3)c3ccc(CN4CCCC4)cc23)n1 | 35µM
SMILES | KDM5B inhibitor
Cc1c(-c2ccccc2)oc2c(C(=O)NC3CCN(Cc4ccccc4)C3)cccc2c1=O (stereo not given) | 0
CC(C)N(c1ccccc1)c1ccc(NC(=O)Cn2nc(C(=O)O)c3ccccc3c2=O)cc1 | 0
CCCNc1cc(N2CCC(CCC(=O)NCCN3CCCCCC3)CC2)ncn1 | 0
CC(=O)c1c(C)[nH]c(C(=O)OC(C)C(=O)Nc2ccc(Cl)cn2)c1C (stereo not given) | 0
COc1ccc(N2Cc3c(ncnc3N3CCN(Cc4ccccc4)CC3)N(C)CC2=O)cc1 | 0
O=C(NCc1ccc(Cl)cc1)C1CC(=O)N(c2n[nH]c3cccc(F)c23)C1 (stereo not given) | 20µM
Cc1ccc(-c2ncc(C(=O)Nc3ccc(F)cc3C)c(-c3ccncc3)n2)cc1 | 0
CC(Sc1nnnn1C(C)(C)C)C(=O)c1cccc(Cl)c1 (stereo not given) | 0
CCCc1noc(-c2cccn3c(CNC(=O)c4ccc(OCC)cc4)nnc23)n1 | 0
O=[N+]([O-])c1ccc(-c2cc(-c3ccccc3)nc(-c3ccccc3)c2)cc1 | 0
O=C(c1ccc2ncccc2c1)N1CCOC(c2ccc(Cl)c(Cl)c2)C1 (stereo not given) | 0
CCOC(=O)C(NC(=O)C1C2CC3CC(C2)CC1C3)C(=O)OCC (stereo not given) | 0
COc1ccccc1-c1cnc(Nc2cncnc2)c2c1CCO2 | 0
Cc1cc(C(=O)NCc2c[nH]c3ncccc23)ccc1Cl | 0
Cc1cc(C(=O)N2CCN(c3ncccn3)CC2)nn1C | 0
CCOC(=O)c1cnc2ccccc2c1N1CCC(C(N)=O)CC1 | 0
Cc1cc2nc(SCC(=O)Nc3cc(Cl)ccc3C)[nH]c(=O)c2[nH]1 | 0
CCOc1ccccc1C(=O)N1CCC(Oc2ncccc2C(=O)N2CCCCC2)C1 (stereo not given) | 0
COc1cc(OC)cc(C(=O)NCC2CCCN(C/C=C/c3ccccc3OC)C2)c1 (stereo not given) | 0
CC(C)CCn1nc(C(=O)NCc2ccc(Cl)cc2)c2ccccc2c1=O | 0
CCOC(=O)C1=C(C)NC(=O)NC1c1nc2ccccc2n1CC (stereo not given) | 0
COCCNc1nccc(C2(c3ccccc3Cl)CCNCC2)n1 | 22µM
CNC(=O)C1(C)CN(Cc2ccccc2)Cc2ccc(Nc3ccccc3)nc21 (stereo not given) | 35µM
COC(=O)CNC(=O)c1ccc(-c2ccccc2)cc1 | 0
O=C(Nc1cccc(C(F)(F)F)c1)c1c(-c2ccccc2)nc2n1CCS2(=O)=O | 0
SMILES | KDM5B inhibitor
CN1C(=O)C2(CC(=O)Nc3c2cnn3Cc2ccc(Cl)cc2)c2c(Cl)cccc21 (stereo not given) | 0
Cc1cccc(CN2CCN(C(=O)c3n[nH]c(=O)c4ccccc34)CC2)c1 | 0
CCCNC(=O)Cc1csc2nc(C)c(-c3cc(C)n(-c4ccc(C)cc4)n3)c(=O)n12 | 28.2µM
O=C(Cc1ccccc1)N1CCC2(CC1)CN(c1ccncn1)CC2CO (stereo not given) | 0
C1CNCC(c2nc(CCOCC3CC3)no2)C1 (stereo not given) | 0
COc1cc(C(=O)/C=C/c2cc(Br)c(O)c(OC)c2)ccc1OCC(=O)O | 0
CC(=O)CC(C)(C)S(=O)(=O)c1ccc(Cc2ccc(S(=O)(=O)C(C)(C)CC(C)=O)cc2)cc1 | 0
Cc1cc2nc3n(c(=O)c2n1CC(=O)Nc1ccc(F)cc1)CCC3 | 0
CN[C@@H](CC(C)C)c1nc(-c2cccnn2)no1 | 0
CCn1c(CSc2nccc(C)n2)nc2cc(NC(=O)c3cccc(Br)c3)ccc21 | 0
COc1ccc2[nH]c(C[C@@H]3C[C@@H](C(C)C)[C@H](CNC(C)=O)C=C3C)nc2n1 | 0
OC1(CN2CCCCC2)CCN(c2cccc(C(F)(F)F)n2)C1 (stereo not given) | 28µM
COc1ccc(CN2CCC[C@H]2c2nc(-c3ccc(N4CCC(C(N)=O)CC4)nc3)no2)c(O)c1 | 0
Cc1cc(C(F)(F)F)n2ncc(C(=O)N3C[C@@H](C)[C@](O)(C4CCC4)C3)c2n1 | 0
CCN(CC)S(=O)(=O)c1ccc2[nH]c(=O)cc(C(=O)N(C)CC3CC3)c2c1 | 0
COc1ccc(OC)c(NC(=O)C2(n3cnnn3)CCCCC2)c1 | 0
COc1ccc2c(CCNC(=O)c3ccc(C)cc3)c[nH]c2c1 | 0
Cc1ccc(CNC(=O)C2CCN(S(=O)(=O)N3CCCCC3)CC2)cc1 | 0
CCNC(=O)CN1CCN(C(C(=O)O)c2c[nH]c3ccc(Cl)cc23)CC1 (stereo not given) | 0
Cc1ccc(NC(=O)N2CCC(Cc3nncn3Cc3ccccc3)C2)cc1C (stereo not given) | 0
COCCNC(=O)[C@@H](C)C1CC[C@@]2(C)Cc3sc(NC(=O)CN(C)C)nc3[C@@H](C)[C@@H]2[C@H]1O (stereo not given in full) | 0
O=C(Nc1ccc2c(c1)nc1n2CCOC1)C1CCCCC1 | 0
Cc1ccc(Cc2c(C)nc3c(C(=O)N4CCC(Cc5nncn5CC5CC5)CC4)cnn3c2C)cc1 | 28µM
COc1ccc(CN2CCC3(CC2)Cc2ccccc2CNC3=O)cc1OC | 0
CCSC1=C(C#N)C(c2ccc(OC)c(OC)c2)C2=C(CC(C)(C)CC2=O)N1 (stereo not given) | 0
O=C(c1ccc2c(c1)OCO2)N1CCN(c2nnc3ccccn23)CC1 | 25µM
CC(C)c1noc(-c2cn(C3CCCN(C(=O)c4ccc[nH]4)C3)nn2)n1 (stereo not given) | 0
CCCCNC(=O)Cc1csc2nc(C)c(-c3cc(C)n(-c4cc(Cl)ccc4C)n3)c(=O)n12 | 25µM
